Broadly, the viability is a read-out of living cells in per cent, often relative to untreated cells.

These results are taken from PubChem BioAssay (NCATS).

Assay [1] concerns the target Cellular tumor antigen p53 (Homo sapiens) (UniProt P04637). Kind of assay: Primary qHTS for small molecule compounds that upregulate eGFP-tagged delta133p53alpha (in N-terminal) cells. (AID 2060322). Further: nearly all actives have a fitted effect of over 75% in size. Further: potency means the concentration at half of the fitted maximal effect.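 On activation: cells pre-induced with doxycycline then dosed without doxycycline; series mostly up to about 56 µM; 0% = DMSO vehicle and 100% = reference activator.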 As to conditions: NCI-H358 eGFP-delta133p53alpha fluorescence, 24 h; activation: hits give high values. The gist of the method: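 NCI-H358 cells pre-induced 24 h with 10 ng/ml doxycycline for eGFP-delta133p53alpha, plated dox-free and exposed 24 h at 37C to titrated compounds. Fixed, Hoechst-stained; gated GFP peak intensity by laser scanning cytometry, normalized to DMSO (0%) and 57.5 uM 5-azacytidine (100%).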

Assay [2] shares this target. Kind of assay: Primary qHTS for small molecule compounds that upregulate eGFP-tagged delta133p53alpha (in C-terminal) cells. (AID 2060324).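 Further: 0% = DMSO wells and 100% = 57.5 µM 5-azacytidine.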 Summed up: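 Read-out: gated-cell GFP peak intensity (laser scanning cytometer), plate-normalized with DMSO as 0% activity, after 24 h compound exposure at 37C. Cells were C-terminal eGFP-tagged delta133p53alpha NCI-H358, doxycycline-induced (100 ng/ml, 24 h) before plating.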
On the technique in general: qHTS replaces the single test concentration by a dilution series.

Assay [3] has as its target Aldehyde dehydrogenase, mitochondrial (Homo sapiens) (UniProt P05091). Nature of the assay: qHTS for Inhibitors of the Aldehyde Dehydrogenase Family (ALDH2) Validation screens (AID 2061302; active means well fitted inhibition curve with a large enough effect; title and protocol of this record describe different tests;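 further: plate controls were DMSO vehicle for no effect and maximal DPI positive control response for full effect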).
The target is the same in assay [4]. Nature of the assay: qHTS for Inhibitors of the Aldehyde Dehydrogenase Family (ALDH2) Confirmatory screens (AID 2061303; active means well fitted inhibition curve with a large enough effect; title and protocol of this record describe different tests; further: on the % scale 0 is the no-effect control and ±100 the full control effect; nearly all actives have a fitted effect of over 45% in size).
In assay [5] the target is Retinaldehyde dehydrogenase 3 (Homo sapiens) (UniProt P47895). Nature of the assay: qHTS for Inhibitors of the Aldehyde Dehydrogenase Family (ALDH1A3) Confirmatory screens (AID 2061311). Further: on the % scale 0 is the no-effect control and ±100 the full control effect; nearly all actives have a fitted effect of over 60% in size.
Assay [6] deals with Retinal dehydrogenase 2 (Homo sapiens) (UniProt O94788). Nature of the assay: qHTS for Inhibitors of the Aldehyde Dehydrogenase Family (ALDH1A2) Confirmation screens (AID 2061314). Further: on the % scale 0 is the no-effect control and ±100 the full control effect; nearly all actives have a fitted effect of over 65% in size.
The nature of assay [7]: BET inhibitor-based combinations targeting novel dependencies in MECOM-rearranged (r) AML: SET-2 cell line (AID 2202231).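 Further: plate controls were DMSO treated cells for no effect and wells without cells for full effect; nearly all actives have a fitted effect of over 35% in size.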 To be noted: SET-2 AML cells viability, CellTiter-Glo luminescence, 48 h; viability: hits give low values, series mostly up to about 46 µM. The gist of the method: (§1)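 Here, 11-point titrations of each agent were applied to 500 seeded cells and incubated 48 hr; CellTiter-Glo signal, scaled against DMSO and empty wells, was integrated as AUC, then Z-scored within the individual line.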

Assay [8] can be described thus: BET inhibitor-based combinations targeting novel dependencies in MECOM-rearranged (r) AML: OCI-AML3 cell line (AID 2202232).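 Further: series mostly up to about 46 µM; plate controls were DMSO vehicle wells for no effect and wells without cells for full effect; nearly all actives have a fitted effect of over 35% in size.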 As to conditions: Potency: OCI-AML3 viability. Summed up: as §1
The nature of assay [9]: BET inhibitor-based combinations targeting novel dependencies in MECOM-rearranged (r) AML: MV-4-11 cell line (AID 2202233).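 Further: plate controls were DMSO for no effect and blank wells for full effect; nearly all actives have a fitted effect of over 45% in size.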 The gist of the method:
(§2)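 Normalized to DMSO and empty-well controls, the luminescence data from CellTiter-Glo after 48 hr drug exposure were fitted across 11 concentrations. Reported metrics are area under the dose-response curve and its Z-transformed form.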

A short description of assay [10]: BET inhibitor-based combinations targeting novel dependencies in MECOM-rearranged (r) AML: HNT-34 cell line (AID 2202234).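 Further: plate controls were vehicle wells for no effect and cell-free wells for full effect; nearly all actives have a fitted effect of over 35% in size.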 Summed up:
as §2

The nature of assay [11]: BET inhibitor-based combinations targeting novel dependencies in MECOM-rearranged (r) AML: UCSD-AML1 cell line (AID 2202235).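 Further: series mostly up to about 46 µM; plate controls were DMSO vehicle wells for no effect and blank wells for full effect; nearly all actives have a fitted effect of over 40% in size.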 The gist of the method:
as §2

Assay [12] is described as follows: BET inhibitor-based combinations targeting novel dependencies in MECOM-rearranged (r) AML: AML-191 cell line (AID 2202236;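 further: plate controls were vehicle wells for no effect and wells without cells for full effect; nearly all actives have a fitted effect of over 35% in size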). The gist of the method: as §1
The nature of assay [13]: qHTS for Inhibitors of the Aldehyde Dehydrogenase Family (ALDH1A2, ALDH1A3, ALDH2, ALDH3A1) (AID 2061307). Further: on the % scale 0 is the no-effect control and ±100 the full control effect; nearly all actives have a fitted effect of over 50% in size.
For assay [14], the target named is Aldehyde dehydrogenase 1A1 (Homo sapiens) (UniProt P00352). Nature of the assay: qHTS for Inhibitors of the Aldehyde Dehydrogenase Family (ALDH1A1) Confirmatory screens (AID 2061316). Further: on the % scale 0 is the no-effect control and ±100 the full control effect; nearly all actives have a fitted effect of over 65% in size.
For assay [15], the target named is Aldehyde dehydrogenase, mitochondrial (Homo sapiens) (UniProt P05091). Kind of assay: qHTS for Inhibitors of the Aldehyde Dehydrogenase Family (ALDH2) Primary screen (AID 2061308).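 Further: plate controls were vehicle for no effect and reference inhibitor for full effect; nearly all actives have a fitted effect of over 55% in size.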
The target of assay [16] is Retinaldehyde dehydrogenase 3 (Homo sapiens) (UniProt P47895). Nature of the assay: qHTS for Inhibitors of the Aldehyde Dehydrogenase Family (ALDH1A3) Validation screen (AID 2061312). Further: on the % scale 0 is the no-effect control and ±100 the full control effect; nearly all actives have a fitted effect of over 45% in size.

Molecules are shown by their SMILES. Values joined by “and” are separate entries in the source; they are usually repeats but may differ in a detail not shown here. Identical values can stand only once. Inconclusive results are not listed. Active and inactive are the calls of the source. Unless noted, the call rests on the fitted dose curve; in most records, active means well fitted curve in the direction sought with a large enough effect; inconclusive means small, poorly fitted or top-dose-only effect, or another doubt; inactive means no such curve, though single readings can be large; an effect the other way counts as inactive or inconclusive.

Chain of Cellular tumor antigen p53 (Homo sapiens) (P04637 whole entry, looked up): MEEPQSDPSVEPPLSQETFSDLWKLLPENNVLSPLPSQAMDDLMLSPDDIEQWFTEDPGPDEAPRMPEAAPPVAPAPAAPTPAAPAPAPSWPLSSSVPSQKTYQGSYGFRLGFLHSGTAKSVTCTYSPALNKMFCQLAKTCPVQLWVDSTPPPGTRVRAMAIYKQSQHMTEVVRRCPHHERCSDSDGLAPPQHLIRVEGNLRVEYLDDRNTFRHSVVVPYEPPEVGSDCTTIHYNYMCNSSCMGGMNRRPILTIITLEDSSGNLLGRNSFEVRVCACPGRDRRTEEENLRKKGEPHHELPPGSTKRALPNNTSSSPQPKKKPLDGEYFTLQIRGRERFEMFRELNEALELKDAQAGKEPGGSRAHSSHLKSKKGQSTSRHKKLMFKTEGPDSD

Consider `Nc1nc2c(cnn2CCc2ccccc2)c2nc(-c3ccco3)nn12`, for which the activation in assay [1] was -28.5% (inactive). The Potency result in [2] and in assay [3] was “inactive” throughout.
Consider `CN1CCc2cc(NC(=O)Nc3cccnc3)ccc21`, for which the activation in [1] was -9.58% (inactive). Also, the Potency result in assay [2] and in assay [3] was “inactive” throughout.
On to `NC1CCN(O)C1=O` (centres undefined), for which the activation in assay [1] was -20% (inactive). Besides, the Potency entry in assay [2] and in assay [3] was “inactive” each time.
Take `CSc1ccc2c(c1)C(N1CCN(C)CC1)Cc1ccccc1S2` (centres undefined): the activation in assay [1] was 48% (inactive). Also, the Potency entry in assay [2] and in assay [3] was “inactive” each time.
For `CC(=O)N[C@H](C(=O)O)C(C)(C)SN=O`, the activation in assay [1] is -54.1% (inactive). In addition, the Potency result in assay [2] and in assay [3] was “inactive” in each case.
For the compound `COc1cc(C(=O)OCCCN2CCCN(CCCOC(=O)c3cc(OC)c(OC)c(OC)c3)CC2)cc(OC)c1OC`, the activation in assay [1] is -3.95% (inactive) and -82% (inactive). Further, the Potency result in assay [2] and in assay [3] was “inactive” in each case.
Turning to `NC(Cc1cccc(-c2ccccc2CP(=O)(O)O)c1)C(=O)O` (centres undefined), the activation in assay [1] was 5.19% (inactive). In addition, the Potency result in assay [2] and in [3] was “inactive” each time.
For the compound `CC(N)(Cc1ccc(O)c(O)c1)C(=O)O` (centres undefined), in [1], the activation is -16.9% (inactive). Besides, the Potency result in assay [2] and in assay [3] was “inactive” throughout.
`CCCCCCCCCC[Si](C)(C)CCC(=O)NC(Cc1ccc(C)cc1)c1ccccc1` (centres undefined): the activation in assay [1] was -9.05% (inactive). In addition, the Potency entry in assay [2] and in assay [3] was “inactive” in each case.
Consider `CN(C)CCCc1cc(C(=O)Nc2ccc(-c3ccncc3)cc2)ccc1O`, for which the activation in [1] is -14.9% (inactive). Further, the Potency entry in [2] and in assay [3] was “inactive” in each case.
Take `O=c1cc(O)cc(/C=C/c2ccc(O)c(O)c2)o1`: in assay [1], the activation was -54.7% (inactive). Besides, the Potency entry in [2] and in [3] was “inactive” in each case.
Turning to `CCCn1c(=O)c2[nH]c(-c3ccc(S(=O)(=O)O)cc3)nc2n(CCC)c1=O`, the activation in [1] was -6.22% (inactive). The Potency entry in assay [2] and in assay [3] was “inactive” each time.
`COc1ccc(NC(=O)c2ccc(-c3ccc(-c4noc(C)n4)cc3C)cc2)cc1N1CCN(C)CC1`: the activation in [1] was -47.1% (inactive). Moreover, the Potency entry in assay [2] and in assay [3] was “inactive” throughout.
With `C=CCN1CCc2c(cc(O)c(O)c2Br)[C@@H](c2ccccc2)C1`, in [1], the activation is -46.3% (inactive). Moreover, the Potency result in assay [2] and in assay [3] was “inactive” throughout.
As for `COC(=O)[C@H]1[C@H]2C[C@H]3c4[nH]c5ccccc5c4CCN3C[C@H]2CC[C@@H]1O`, the activation in assay [1] was -1.08% (inactive). The Potency entry in assay [2] and in [3] was “inactive” in each case.
Take `CC(CN1c2ccccc2Sc2ccccc21)N(C)C` (centres undefined): the activation in [1] is -20.9% (inactive) and -2.49% (inactive). Also, the Potency result in assay [2] and in assay [3] was “inactive” in each case.
With `COc1cc2c(CCNC(C)=O)c[nH]c2cc1O`, in [1], the activation was -10.8% (inactive). Moreover, the Potency result in assay [2] and in [3] was “inactive” in each case.
For `CNCC(O)c1ccc(O)c(O)c1` (centres undefined), the activation in [1] is 7.34% (inactive). Moreover, the Potency entry in assay [2] and in assay [3] was “inactive” in each case.
On to `O=c1[nH]c(=S)[nH]c(-c2ccccc2)c1Cc1c(O)ccc2ccccc12`, for which the activation in [1] was -41.1% (inactive). For the same compound, the Potency result in assay [2] and in [3] was “inactive” each time.
Regarding `CN1C2CCC1CC(OC(=O)C(O)c1ccccc1)C2` (centres undefined), in [1], the activation was 8.16% (inactive). Moreover, the Potency result in assay [2] and in assay [3] was “inactive” throughout.
On to `COc1ccc2c(c1OC)C(=O)O[C@@H]2[C@H]1c2c(cc3c(c2OC)OCO3)CCN1C`, for which the Potency in [1] was 21.9 µM (active). The Potency entry in assay [2] and in assay [3] was “inactive” in each case.
Regarding `NC(C(=O)N[C@@H]1C(=O)N2C(C(=O)O)=C(Cl)CS[C@H]12)c1ccccc1` (some centres undefined), in assay [1], the activation was 6.44% (inactive). Besides, the Potency result in [2] and in assay [3] was “inactive” in each case.
In the case of `Cc1cccc(C#Cc2ccccc2)n1`, in assay [1], the activation is -6.63% (inactive) and 22.8% (inactive). Besides, the Potency entry in assay [2] and in [3] was “inactive” each time.
For `CC(C)(C)c1onc(OCP(=O)(O)O)c1CC(N)C(=O)O` (centres undefined), in assay [1], the activation was 5.95% (inactive). The Potency entry in assay [2] and in assay [3] was “inactive” throughout.
Consider `Oc1cc2c(c(Cl)c1O)CCNCC2c1ccccc1` (centres undefined), for which the activation in [1] was -28% (inactive). Moreover, the Potency entry in assay [2] and in assay [3] was “inactive” throughout.
Turning to `CNCCNS(=O)(=O)c1cccc2cnccc12`, the activation in [1] was -55.4% (inactive). In addition, the Potency entry in assay [2] and in [3] was “inactive” in each case.
Regarding `Oc1ccc(C2CNCc3sccc32)cc1O` (centres undefined), the activation in [1] was 8.23% (inactive). In addition, the Potency result in [2] and in [3] was “inactive” each time.
As to `Cc1nc2n(c(=O)c1CCN1CCC(c3noc4cc(F)ccc34)CC1)CCCC2O` (centres undefined), the activation in [1] is 3.58% (inactive). Further, the Potency result in [2] and in assay [3] was “inactive” in each case.
For `Cc1[nH]c(=O)c(C#N)cc1-c1ccncc1`, the activation in [1] is 7.4% (inactive) and -9.21% (inactive) and 7.59% (inactive). The Potency entry in assay [2], in [3], in [4], in assay [5], in assay [6] and in assay [8] was “inactive” each time. Further, the Potency result in [9], in [10], in [11] and in [12] was “inactive” in each case. The viability in assay [7] was 118% (inactive).
On to `CN1CCN(CC(=O)N2c3ccccc3C(=O)Nc3cccnc32)CC1`, for which the activation in [1] is -10% (inactive) and 3.74% (inactive). For the same compound, the Potency entry in [2], in assay [3], in assay [4], in [13], in assay [5] and in assay [6] was “inactive” each time. Besides, the Potency result in assay [14] is “inactive”.
On to `CN1CCC[C@@H]1Cc1c[nH]c2ccc(CCS(=O)(=O)c3ccccc3)cc12`, for which, in assay [1], the activation was 8.47% (inactive) and -10.4% (inactive) and 2.33% (inactive). Further, the Potency result in [2], in [3], in [15] and in assay [16] was “inactive” throughout.
